Measured values published in PubChem BioAssay (NCATS).
Inconclusive results are not listed. Active and inactive are the calls of the source. Calls come from the whole dose curve; as a rule, active = well fitted curve in the direction sought with a large enough effect; inconclusive = small, poorly fitted or top-dose-only effect, or another doubt; inactive = no such curve, though single readings can be large; an effect the other way counts as inactive or inconclusive.

Assays:
[1] = Quantitative High-Throughput drug screen in 47 multiple myeloma cell lines against the NCATS MIPE library collection: ARD_JJKsccE7 cell viability assay (AID 1918929)
Procedure, shortened: (§1)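 Luminescent ATP measurement with CellTiter-Glo gives viability, scaled between DMSO-only wells (100%) and media-only wells (0%). Cells, 500 per well, faced library compounds for 48 hours at 37C.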

[2] = Quantitative High-Throughput drug screen in 47 multiple myeloma cell lines against the NCATS MIPE library collection: KHM11_PLB cell viability assay (AID 1918962); note: nearly all actives have a fitted effect of over 35% in size
Procedure, shortened: (§2)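 Inhibition of cell viability is measured here. Each line was plated at 500 cells per well, treated with MIPE 4.0 drugs, kept 48 hours at 37C, then assayed for ATP content by CellTiter-Glo luminescence.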

[3] = Quantitative High-Throughput drug screen in 47 multiple myeloma cell lines against the NCATS MIPE library collection: JIM3_ECACC cell viability assay (AID 1918963; note: nearly all actives have a fitted effect of over 35% in size)
Procedure, shortened: as §2

[4] = Quantitative High-Throughput drug screen in 47 multiple myeloma cell lines against the NCATS MIPE library collection: INA6_PLB cell viability assay (AID 1918965; note: nearly all actives have a fitted effect of over 55% in size)
Procedure, shortened: (§3)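 qHTS of the MIPE 4.0 collection: 500 myeloma cells/well, 48 h drug exposure at 37C in 5% CO2, then CellTiter-Glo for 5 min at room temperature before luminescence reading.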

[5] = Quantitative High-Throughput drug screen in 47 multiple myeloma cell lines against the NCATS MIPE library collection: JJN3_DSMZ cell viability assay (AID 1918966; note: nearly all actives have a fitted effect of over 50% in size)
Procedure, shortened: as §1

[6] = Quantitative High-Throughput drug screen in 47 multiple myeloma cell lines against the NCATS MIPE library collection: H1112_PLB cell viability assay (AID 1918967; note: nearly all actives have a fitted effect of over 30% in size)
Procedure, shortened: as §1

[7] = Quantitative High-Throughput drug screen in 47 multiple myeloma cell lines against the NCATS MIPE library collection: Karpas25_ECACC cell viability assay (AID 1918968; note: nearly all actives have a fitted effect of over 35% in size)
Procedure, shortened: as §1

[8] = Quantitative High-Throughput drug screen in 47 multiple myeloma cell lines against the NCATS MIPE library collection: KMS27_JCRB cell viability assay (AID 1918970); settings: KMS27 myeloma cells, CellTiter-Glo ATP viability, 48 h; viability (% of DMSO): at 45.8 µM (top of the series); note: nearly all actives have a fitted effect of over 30% in size
Procedure, shortened: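 Myeloma cells (500 per well) were exposed to MIPE 4.0 compounds for 48 h at 37 °C, 5% CO2; viability was read as ATP luminescence with CellTiter-Glo, normalized to DMSO-only (100%) and media-only (0%) wells.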

[9] = Quantitative High-Throughput drug screen in 47 multiple myeloma cell lines against the NCATS MIPE library collection: KMS12BM_JCRB cell viability assay (AID 1918971); note: nearly all actives have a fitted effect of over 35% in size
Procedure, shortened: (§4)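 Viability readout: CellTiter-Glo luminescence following 5 min room-temperature incubation with reagent. Prior exposure: 48 h, 37C, humidified 5% CO2, 500 cells per well.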

[10] = Quantitative High-Throughput drug screen in 47 multiple myeloma cell lines against the NCATS MIPE library collection: KMS26_JCRB cell viability assay (AID 1918975); note: nearly all actives have a fitted effect of over 45% in size
Procedure, shortened: as §4

[11] = Quantitative High-Throughput drug screen in 47 multiple myeloma cell lines against the NCATS MIPE library collection: MMM1_PLB cell viability assay (AID 1918976); note: nearly all actives have a fitted effect of over 35% in size
Procedure, shortened: (§5)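 Viability after 48 h drug exposure was measured as ATP-dependent luminescence. Cells, 500 per well, sat at 37 °C under 5% CO2; DMSO wells set 100%, media-only wells 0%.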

[12] = Quantitative High-Throughput drug screen in 47 multiple myeloma cell lines against the NCATS MIPE library collection: NCIH929_DSMZ cell viability assay (AID 1918978); note: nearly all actives have a fitted effect of over 35% in size
Procedure, shortened: as §5

[13] = Quantitative High-Throughput drug screen in 47 multiple myeloma cell lines against the NCATS MIPE library collection: JIM1_ECACC cell viability assay (AID 1918964)
Procedure, shortened: as §1

[14] = Quantitative High-Throughput drug screen in 47 multiple myeloma cell lines against the NCATS MIPE library collection: KMS20_JCRB cell viability assay (AID 1918973); note: nearly all actives have a fitted effect of over 45% in size
Procedure, shortened: as §1

[15] = Quantitative High-Throughput drug screen in 47 multiple myeloma cell lines against the NCATS MIPE library collection: KMM1_JCRB cell viability assay (AID 1918960); note: nearly all actives have a fitted effect of over 30% in size
Procedure, shortened: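 Myeloma cells, 500 per well, were exposed to MIPE 4.0 drugs by pin transfer for 48 h at 37 °C, 5% CO2. Viability was read as ATP luminescence with CellTiter-Glo, normalised to DMSO-only (100%) and medium-only (0%) wells.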

[16] = Quantitative High-Throughput drug screen in 47 multiple myeloma cell lines against the NCATS MIPE library collection: KMS12PE_JCRB cell viability assay (AID 1918972); note: nearly all actives have a fitted effect of over 30% in size
Procedure, shortened: as §3

[17] = Quantitative High-Throughput drug screen in 47 multiple myeloma cell lines against the NCATS MIPE library collection: MOLP8_DSMZ cell viability assay (AID 1918977); note: nearly all actives have a fitted effect of over 45% in size
Procedure, shortened: as §5

[18] = Quantitative High-Throughput drug screen in 47 multiple myeloma cell lines against the NCATS MIPE library collection: Karpas417_ECACC cell viability assay (AID 1918961); settings: Karpas417 myeloma viability, CellTiter-Glo ATP luminescence, 48 h; viability (% of DMSO): at 45.8 µM (top of the series)
Procedure, shortened: as §3

[19] = Quantitative High-Throughput drug screen in 47 multiple myeloma cell lines against the NCATS MIPE library collection: KMS21BM_JCRB cell viability assay (AID 1918974); settings: ATP luminescence, 48 h; viability: at 45.8 µM (top of the series)
Procedure, shortened: as §1

Measured: Potency
Potency is the fitted concentration of half-maximal effect.

C=C1C(=O)O[C@H]2[C@@H]1CCC(C)=CCC[C@@]1(C)O[C@@H]21
active: [1] 2960 nM | [2] 10500 nM | [3] 2960 nM | [4] 935 nM | [5] 7430 nM | [6] 4180 nM | [7] 1050 nM | [8] 9350 nM | [9] 8330 nM | [10] 3720 nM | [11] 13200 nM | [12] 2960 nM

COc1cc(N2CCC(C(N)=O)CC2)ccc1Nc1nc(N)c(Cl)c(Nc2ccccc2S(=O)(=O)C(C)C)n1
active: [1] 59 nM | [3] 166 nM | [13] 46.9 nM | [4] 7430 nM | [5] 105 nM | [6] 148 nM | [7] 235 nM | [8] 264 nM | [9] 2640 nM | [14] 1 nM | [10] 1870 nM | [11] 209 nM | [12] 93.5 nM

CCOC(=O)C1=C(C)NC(=S)NC1c1cccc(O)c1 (stereo unspecified)
active: [1] 833 nM | [15] 469 nM | [3] 37.2 nM | [13] 296 nM | [4] 26.4 nM | [7] 29.6 nM | [9] 66.2 nM | [16] 372 nM | [17] 37.2 nM | [12] 37.2 nM

CC1(C)O[C@@H]2C[C@H]3[C@@H]4CCC5=CC(=O)C=C[C@]5(C)[C@@H]4[C@@H](O)C[C@]3(C)[C@]2(C(=O)CO)O1
inactive: [3] | [6] | [9] | [16] | [10]
active: [1] 5.3 nM | [7] 148 nM | [12] 16600 nM

COc1ccc(C=Cc2cc(OC)c(OC)c(OC)c2)cc1NC(=O)[C@H](N)CO
active: [1] 11.8 nM | [18] 590 nM | [4] 1 nM | [5] 23.5 nM | [7] 1 nM | [9] 16.6 nM | [16] 11.8 nM | [10] 33.2 nM | [11] 18.7 nM | [17] 66.2 nM | [12] 5.9 nM
inactive: [2]

CCCCCCCN(CC)CCCC(O)c1ccc(NS(C)(=O)=O)cc1 (stereo unspecified)
inactive: [5] | [9]
active: [1] 20900 nM | [15] 20900 nM | [8] 20900 nM | [16] 16600 nM

CC[C@]12C=CCN3CC[C@@]4(c5cc([C@@]6(C(=O)OC)C[C@H]7C[C@@H](C(C)(F)F)CN(Cc8c6[nH]c6ccccc86)C7)c(OC)cc5N(C)[C@H]4[C@@](O)(C(=O)OC)[C@H]1OC(C)=O)[C@@H]32
active: [1] 4.2 nM | [15] 8.3 nM | [4] 1 nM | [5] 1480 nM | [6] 37.2 nM | [7] 23.5 nM | [9] 7.4 nM | [16] 7.4 nM | [10] 1480 nM | [11] 4690 nM | [17] 9350 nM | [12] 469 nM

Oc1ccc([C@@H]2Oc3ccc(O)cc3[C@@H]3CCC[C@@H]32)cc1
inactive: [1] | [15] | [16]
active: [6] 11800 nM | [7] 14800 nM | [9] 14800 nM | [12] 18700 nM

C[C@@H]1C(=O)O[C@H]2CC34[C@H]5C[C@@H](C(C)(C)C)C36[C@H](OC(=O)[C@@H]6O)O[C@@]4(C(=O)O5)[C@]21O (stereo partly specified)
not listed: [2] | [5] | [8] | [11] | [14] | [18] | [19]
inactive: all other assays above

CCc1cc(C(C)=NOCc2ccc(C3CCCCC3)c(C(F)(F)F)c2)ccc1CN1CC(C(=O)O)C1
active: [1] 4690 nM | [18] 59 nM | [6] 14800 nM | [9] 18700 nM
inactive: [4] | [17]

COc1ccc([C@@H]2CNC(=O)C2)cc1OC1CCCC1
active: [2] 10500 nM | [4] 9350 nM | [6] 2960 nM | [7] 3320 nM | [14] 3720 nM | [12] 4180 nM
inactive: [1] | [18] | [5] | [9]

COc1cc(C[C@@H](CO)[C@H](CO)Cc2ccc(O)c(OC)c2)ccc1O
active: [1] 9350 nM | [18] 5900 nM | [2] 1180 nM | [3] 2640 nM | [4] 1180 nM | [6] 372 nM | [7] 418 nM | [8] 2960 nM | [16] 3720 nM | [14] 526 nM | [19] 2350 nM | [10] 1320 nM | [12] 590 nM
